LASV entry inh: blocks Lassa virus binding to or entry into cells; 300,000 tested, 1.2% active; Lassa virus pseudotype entry inhibition, cell reporter; Potency, µM (titrated, usually from 37.9 µM), usual class: inhibitors; calls by dose curve; tested in HEK293 cells; note: nearly all actives have a fitted effect of over 50% in size
FMDV antiviral: antivirals against foot and mouth disease virus | Potency, µM (series often up to 57.9 µM), hits mostly inhibitors | AID 1159524 | 410,000 tested, 1.2% active | FMDV antiviral cell-based qHTS; calls by dose curve; tested in HEK293T cells; note: read-out not given here; nearly all actives have a fitted effect of over 45% in size
Sm TGR inh: S. mansoni TGR enzyme inhibition | Q962Y6 | purified TGR, DTNB reduction, TNB absorbance 405 nm | Potency, µM (series often up to 114 µM), most hits filed as inhibitors | 360,000 tested, 3% active; active = well fitted inhibition curve with a large enough effect; inconclusive = small, poorly fitted or top-dose-only effect; inactive = no such curve, though single readings can be large or run the other way; note: nearly all actives have a fitted effect of over 60% in size
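TGR 20 nM + NADPH 100 uM (dispensed conc.), cpd preinc 15 min RT; start with NADPH (500 uM addition) then DTNB (15 mM addition). Kinetic TNB absorbance, 405 nm filter. Four-parameter Hill fit across titration.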
VACV Venus inh: inhibitors of vaccinia virus (Venus reporter); Potency, µM (series often up to 36.5 µM), actives largely listed as inhibitors; 330,000 tested, 0.46% active; Vaccinia virus Venus reporter expression, fluorescence; calls by dose curve; tested in A549 cells; note: nearly all actives have a fitted effect of over 30% in size
VACV mCherry inh: vaccinia inhibition (mCherry reporter). Vaccinia virus mCherry reporter infection, fluorescence. Potency, µM (highest dose often 36.5 µM), hits mostly inhibitors. 310,000 tested, 0.63% active. AID 720579; calls by dose curve; tested in A549 cells; note: nearly all actives have a fitted effect of over 35% in size
MARV entry inh: Marburg virus entry inhibition. Marburg virus pseudotyped entry inhibition, cell reporter. 300,000 tested, 1.8% active. Potency, µM (top dose mostly 37.8 µM), most hits filed as inhibitors; calls by dose curve; tested in HEK293 cells
A number is an active result. Only some compounds are listed: those with a hit (about 5.4% of all), similar ones and a draw of the others.

How did O=C(NC1CCCCCC1)c1ccc(CS(=O)Cc2cccc(Cl)c2)o1 (configuration not stated) do in these assays?
FMDV antiviral: inactive; Sm TGR inh: 56.2µM

What do the screens show for `Cc1ccc(CC2CC(=O)N(Cc3ccco3)C2=O)cc1` (configuration not stated)?
LASV entry inh: inactive; FMDV antiviral: inconclusive; Sm TGR inh: 12.6µM; VACV Venus inh: inactive; MARV entry inh: inactive

What do the screens show for `O=C(CSc1nnc(-c2ccc3c(c2)OCO3)o1)Oc1ccccc1`?
LASV entry inh: inactive; FMDV antiviral: inactive; Sm TGR inh: inactive; VACV Venus inh: inactive; VACV mCherry inh: inactive; MARV entry inh: inactive

Results for CCCOc1ccc2oc(=O)c3c(c2c1)CCCN3C(=O)CN1CCc2ccccc2C1 ?
LASV entry inh: inconclusive; FMDV antiviral: inactive; Sm TGR inh: inactive; VACV Venus inh: inconclusive; MARV entry inh: inconclusive

How did CCN(CC)CCN(Cc1cc2cc3c(cc2[nH]c1=O)OCO3)C(=S)NCC(C)C do in these assays?
FMDV antiviral: inconclusive; Sm TGR inh: inactive

Results for CC(=O)c1ccc(Oc2ccc(C(=O)c3ccc(C)c(C)c3)cc2[N+](=O)[O-])cc1 ?
LASV entry inh: 1.46µM; FMDV antiviral: inactive; Sm TGR inh: inactive; VACV Venus inh: inactive; VACV mCherry inh: inactive; MARV entry inh: inconclusive

What do the screens show for `COc1ccc2cc(C3CC(c4ccco4)=NN3S(C)(=O)=O)c(Cl)nc2c1` (configuration not stated)?
LASV entry inh: inactive; FMDV antiviral: inactive; Sm TGR inh: 6.31µM; VACV Venus inh: inactive; VACV mCherry inh: inactive; MARV entry inh: inactive

What do the screens show for `Cc1ccc(NC(=O)C2CCCN(c3ncnc4onc(C)c34)C2)cc1Cl` (configuration not stated)?
LASV entry inh: inactive; FMDV antiviral: 20µM; Sm TGR inh: inactive; VACV Venus inh: inactive; VACV mCherry inh: inconclusive

What do the screens show for `CC1(C)Cc2c(c(N3CCOCC3)nc3sc4c(NCc5ccco5)nnnc4c23)CS1`?
LASV entry inh: inconclusive; FMDV antiviral: inactive; Sm TGR inh: 40µM; VACV Venus inh: inconclusive; MARV entry inh: inactive

Results for O=C(Cc1ccc(Br)cc1)NC1CCCc2ccccc21 (configuration not stated) ?
LASV entry inh: inconclusive; FMDV antiviral: inactive; Sm TGR inh: inactive; VACV Venus inh: inactive; VACV mCherry inh: inactive; MARV entry inh: inconclusive

How did Cc1cc(C)cc(NC2=CC(c3cccc(F)c3)N(c3cc(C)cc(C)c3)C2=O)c1 (configuration not stated) do in these assays?
LASV entry inh: inactive; FMDV antiviral: inactive; Sm TGR inh: inactive; VACV Venus inh: inactive; VACV mCherry inh: inactive; MARV entry inh: inactive

How did CC1Cn2c(C(=O)NCCc3ccc(Cl)cc3)cc3cccc(c32)S1 (configuration not stated) do in these assays?
LASV entry inh: inactive; FMDV antiviral: inactive; Sm TGR inh: inactive; VACV Venus inh: inactive; VACV mCherry inh: inactive

How did Cc1ccc(S(=O)(=O)N2CCC(=O)N(CCOCc3ccc(C(F)(F)F)cc3)CC2)cc1 do in these assays?
LASV entry inh: inconclusive; FMDV antiviral: inconclusive; Sm TGR inh: inactive; VACV Venus inh: inconclusive; VACV mCherry inh: inconclusive; MARV entry inh: 16.4µM

How did Cc1ccc(C)n1C(CC(=O)O)c1ccc(C#N)cc1 (configuration not stated) do in these assays?
LASV entry inh: inactive; FMDV antiviral: inactive; Sm TGR inh: 40µM; VACV Venus inh: inactive; VACV mCherry inh: inactive; MARV entry inh: inactive

Results for CC(C)CN1C(=O)c2ccc(C(=O)Nc3ccncc3)cc2C1=O ?
LASV entry inh: inactive; FMDV antiviral: 12.6µM; Sm TGR inh: inactive; MARV entry inh: inactive

How did COc1cccc(C2C(C(=O)c3sc(C)nc3C)=C(O)C(=O)N2CCN2CCOCC2)c1 (configuration not stated) do in these assays?
LASV entry inh: inactive; FMDV antiviral: inactive; Sm TGR inh: inactive; VACV Venus inh: inactive; MARV entry inh: inactive

What do the screens show for `CCCCOCc1cc(CN2CCN(c3cccc(Cl)c3)CC2)c(O)c2ncccc12`?
LASV entry inh: inconclusive; FMDV antiviral: inactive; Sm TGR inh: inactive; VACV Venus inh: inactive; VACV mCherry inh: inconclusive; MARV entry inh: inconclusive

How did CC1(C)CC(N2CCCC2)=CC(=[N+]2CCCCCC2)C1 do in these assays?
LASV entry inh: inconclusive; FMDV antiviral: inconclusive; Sm TGR inh: inactive; MARV entry inh: 1.5µM

Results for CCN(CC)CCN(Cc1cc2ccc(C)c(C)c2[nH]c1=O)C(=S)NCc1ccco1 ?
LASV entry inh: 5.62µM; FMDV antiviral: inactive; Sm TGR inh: inactive; VACV Venus inh: inactive; VACV mCherry inh: inactive; MARV entry inh: inconclusive

What do the screens show for `Cc1ccc(S(=O)(=O)N2CCN(c3nc(-c4ccc(CN5CCNCC5)s4)nc4ccccc34)CC2)cc1`?
VACV Venus inh: inactive; VACV mCherry inh: inactive

How did COc1ccc(NC(=O)CSc2nnc(Cc3cccn3C)n2-c2ccc(F)cc2)cc1OC do in these assays?
FMDV antiviral: inactive; Sm TGR inh: 44.7µM; VACV Venus inh: inactive; VACV mCherry inh: inactive

Results for COc1cccc(NC(=O)Cn2c(=O)n(CCc3cccc(C)c3)c(=O)c3ccccc32)c1 ?
LASV entry inh: inactive; FMDV antiviral: inactive; Sm TGR inh: inactive; VACV Venus inh: inactive; VACV mCherry inh: inactive; MARV entry inh: inactive
